CYP2C19 activ: cytochrome P450 2C19 (human) activation; P33261; recombinant CYP2C19, luciferin-H EGE luminescence; hits give high values; 0 = fully inhibited enzyme, 1 = untreated enzyme; activation factor at 5 µM; 96,000 tested, under 10 active; AID 1025;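 active means activation factor of at least 2 at 5 µM in the primary screen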;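 further: 0 = wells with 2.5 mM tranylcypromine and 1 = vehicle-only wells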
CYP2C19 inh: inhibitors of human CYP2C19; P33261; CYP2C19 Supersomes, luciferin-H EGE luminescence, 30 min; inhibition, % at 5 µM; 21% of 96,000 active; AID 778;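 active means CYP2C19 inhibition above a set limit at 5 µM in the primary screen, cut at about 50% in these data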;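 further: plate controls were negative control wells for no effect and 2.5 mM tranylcypromine positive control for full effect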
CYP2C9 act: activators of human CYP2C9; P11712; recombinant CYP2C9, luciferin-H conversion, luminescence; hits give high values; factor 1 = untreated enzyme, 0 = blocked; activation factor at 5 µM; 1.4% of 96,000 active; AID 1024;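 active means activation factor of 2 or more for CYP2C9 at a 5 µM dose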;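 further: 0 = sulfaphenazole-blocked wells and 1 = vehicle-only wells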
CYP2C9 inhib: blocks human cytochrome P450 2C9 | P11712 | CYP2C9 Supersomes, luciferin-H conversion, luminescence | inhibition, % at 5 µM | 20% of 96,000 active;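 active means blocking of liver enzyme CYP2C9 beyond about 50% at 5 µM, limit read from the data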
Cav3 T inh: inhibitors of human Cav3.2 T-type calcium channel; Cav3.2-expressing cells, Fluo-4 calcium fluorescence FDSS; hits give low values; B-score at 10 µM; 4% of 100,000 active; AID 449739;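 active means single-dose well whose peak fluorescence ratio is a statistical outlier from its plate by either plate-standardised score or position-corrected B-score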
* hit, by the source's call. This is a sample that favours compounds with a hit; in the whole collection about 27% have one here.

How did CCCCOC1(c2ccccc2)OC(=O)c2ccccc21 (centres undefined) do in these assays?
CYP2C19 activ: 0.4; CYP2C19 inh: 55*; CYP2C9 act: 0.4; CYP2C9 inhib: 61*; Cav3 T inh: -0.81

Results for CCCn1c(C(O)c2ccc(OC)cc2)nc2ccccc21 (centres undefined) ?
Cav3 T inh: -0.16

What do the screens show for `CCCCC(=O)Nc1ccc(C(=O)Nc2nnc(COC)s2)cc1`?
CYP2C19 activ: 0.9; CYP2C19 inh: 10; CYP2C9 act: 0.7; CYP2C9 inhib: 29; Cav3 T inh: 0.29

Results for COc1cccc(/C=N/NC(=O)CCc2c(C)n[nH]c2C)c1 ?
CYP2C19 activ: 0.7; CYP2C19 inh: 26; CYP2C9 act: 0.9; CYP2C9 inhib: 11; Cav3 T inh: -0.47

How did CC(CN(C(N)=O)c1ccccc1O)C(=O)O (centres undefined) do in these assays?
CYP2C19 activ: 1.2; CYP2C19 inh: -18; CYP2C9 act: 1.4; CYP2C9 inhib: -38; Cav3 T inh: 0.19

Results for COc1cccc(N2[C@@H](CC(=O)O)c3ccc(/C=C/C(=O)O)cc3S2(=O)=O)c1 ?
Cav3 T inh: -0.74

Results for CCOc1nc(Nc2cc(Cl)ccc2OC)nc(OCC)n1 ?
Cav3 T inh: -0.067

How did N#Cc1ncc(C(F)(F)F)cc1Sc1ccc(N)cc1 do in these assays?
CYP2C19 activ: 0; CYP2C19 inh: 96*; CYP2C9 act: 0.2; CYP2C9 inhib: 81*; Cav3 T inh: -0.88

Results for COC(=O)c1c(NC(=O)Cc2cccs2)sc2c1CCCC2 ?
CYP2C19 activ: 0.8; CYP2C19 inh: 22; CYP2C9 act: 0.7; CYP2C9 inhib: 35; Cav3 T inh: 0.17

Results for O=C1NC(c2ccccc2)=C(c2ccc3ccccc3n2)C(c2ccncc2)N1 (centres undefined) ?
CYP2C19 activ: 0.2; CYP2C19 inh: 83*; CYP2C9 act: 0.1; CYP2C9 inhib: 89*; Cav3 T inh: 0.53

What do the screens show for `O=C(COC(=O)C12CC3CC(CC(O)(C3)C1)C2)N1CCN(S(=O)(=O)c2ccc(Cl)cc2)CC1`?
Cav3 T inh: 0.86

What do the screens show for `O=C(C1CCCN(S(=O)(=O)c2cccc3nsnc23)C1)N1CC=C(c2ccccc2)CC1` (centres undefined)?
CYP2C19 activ: 0.4; CYP2C19 inh: 64*; CYP2C9 act: 0.3; CYP2C9 inhib: 69*; Cav3 T inh: -1.9

How did Cc1cccc(OC(=O)C2C(c3ccccc3)C(C(=O)O)C2c2ccccc2)c1 (centres undefined) do in these assays?
CYP2C19 activ: 0.9; CYP2C19 inh: 10; CYP2C9 act: 0.4; CYP2C9 inhib: 59*; Cav3 T inh: -2.2

Results for CCC(=O)Nc1ccc(NC(=O)CN2CCCC(C)C2)c(Cl)c1 (centres undefined) ?
CYP2C19 activ: 1; CYP2C19 inh: 3; CYP2C9 act: 0.9; CYP2C9 inhib: 6; Cav3 T inh: 0.89

Results for COCCn1nnnc1C(c1cc(OC)ccc1OC)N1CCc2ccccc2C1 (centres undefined) ?
CYP2C19 activ: 0.4; CYP2C19 inh: 59*; CYP2C9 act: 0.7; CYP2C9 inhib: 29; Cav3 T inh: -1.2

How did COc1ccc(NS(=O)(=O)c2ccc3oc(SC4CCOC4=O)nc3c2)cc1 (centres undefined) do in these assays?
CYP2C19 activ: 0; CYP2C19 inh: 97*; CYP2C9 act: 0; CYP2C9 inhib: 100*; Cav3 T inh: 1.1

What do the screens show for `CCOC(=O)c1cnc(-n2nc(C)cc2C)nc1NCc1ccc2c(c1)OCO2`?
CYP2C19 activ: 0.7; CYP2C19 inh: 33; CYP2C9 act: 0.4; CYP2C9 inhib: 62*; Cav3 T inh: -0.9

What do the screens show for `CCOC(=O)C1CCN(Cc2ccc(N(C)C)cc2)CC1`?
CYP2C19 activ: 0.7; CYP2C19 inh: 27; CYP2C9 act: 1.1; CYP2C9 inhib: -15

What do the screens show for `CC(=O)c1cccc(NC(=O)CCS(=O)(=O)c2cccc3nonc23)c1`?
CYP2C19 activ: 0.8; CYP2C19 inh: 22; CYP2C9 act: 0.9; CYP2C9 inhib: 12; Cav3 T inh: 0.11

How did CC1(C)CC(=O)C2=C(C1)NC(SCC(=O)Nc1ccccc1)=C(C#N)C21CCCCC1 do in these assays?
CYP2C19 activ: 0.5; CYP2C19 inh: 47; CYP2C9 act: 0.5; CYP2C9 inhib: 48; Cav3 T inh: 0.011

Results for CCOc1ccccc1NC(=O)c1ccc2nccnc2c1 ?
CYP2C19 activ: 1; CYP2C19 inh: 2; CYP2C9 act: 2.1*; CYP2C9 inhib: -114; Cav3 T inh: -0.24

Results for O=c1c(=NNc2ccccc2Cl)c(=O)c2ccccc12 ?
CYP2C19 activ: 0.4; CYP2C19 inh: 60*; CYP2C9 act: 0.7; CYP2C9 inhib: 32; Cav3 T inh: -0.62

What do the screens show for `Cc1ccc(C(=O)N(c2ccccc2)C2CC(C)N(C(=O)c3ccco3)c3ccccc32)cc1` (centres undefined)?
CYP2C19 activ: 0.5; CYP2C19 inh: 52*; CYP2C9 act: 0.1; CYP2C9 inhib: 94*; Cav3 T inh: -5.6*

What do the screens show for `COc1ccc(NC(C)=O)cc1NC(=O)CCn1c(=O)sc2ccccc21`?
Cav3 T inh: 0.69

How did CC(C)CC(CO)N1CCN(C(=O)c2ccc(Cl)cc2)CCC1=O (centres undefined) do in these assays?
Cav3 T inh: -0.13

What do the screens show for `O=C(NCC(=O)N(Cc1cccs1)C(C(=O)NC1CCCC1)c1ccco1)c1cccs1` (centres undefined)?
CYP2C19 activ: 0.1; CYP2C19 inh: 87*; CYP2C9 act: 0.1; CYP2C9 inhib: 89*; Cav3 T inh: -1.3

What do the screens show for `CCOC(=O)C1CCCN(c2ncnc3c2oc2ccccc23)C1` (centres undefined)?
CYP2C19 activ: 0.3; CYP2C19 inh: 69*; CYP2C9 act: 0.5; CYP2C9 inhib: 46; Cav3 T inh: -2.2

How did Cc1nn(C)c(C)c1NC(=O)CN1CCC(O)(c2ccc3c(c2)OCO3)CC1 do in these assays?
CYP2C19 activ: 1.1; CYP2C19 inh: -7; CYP2C9 act: 1.1; CYP2C9 inhib: -7; Cav3 T inh: 0.72

Results for CC(C)NC(=O)c1ccccc1NC(=O)CS(=O)(=O)Cc1ccccc1 ?
CYP2C19 activ: 0.8; CYP2C19 inh: 17; CYP2C9 act: 0.2; CYP2C9 inhib: 80*; Cav3 T inh: -1.5
